Source: PubChem (several laboratories)
GAA850 FXN act = FXN promoter activators, primary screen, cell-based, luciferase luminescence, HEK293 lucGAA850 | activation, % at 6 µM | HEK293 lucGAA850 FXN promoter luciferase reporter, 24 h; percent of 10 µM SAHA response | AID 540364, 2011 | 360,000 compounds, 0.56% hits;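 active = activation above the average of all compounds screened plus 3 SD, cutoff fixed separately per campaign, cut at about 7.5% in these data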;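 note: 0% = DMSO wells and 100% = 10 µM SAHA wells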
esBAF inh = Bmi1 luciferase reporter increase in mESCs, primary screen, esBAF inhibitor project, mouse ES cells, Bmi1 luciferase knock-in, single point; reporter increase, % at 12.5 µM; 24 h; 100% = twice the neutral-well signal; 350,000 compounds, 2% hits; AID 602393, 2012; in the data active = activation above about 40%; inconclusive = no clear call, values can overlap the other calls;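 note: 0% = median of the plate's neutral control wells and 100% = double that signal; a rise in the Bmi1 reporter signal indicates esBAF inhibition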
MITF act = activators of MITF-driven TRPM1 promoter reporter, primary screen, cell-based, SK-MEL-5, luciferase, single point | activation, % at 12.5 µM | SK-MEL-5 TRPM1-promoter luciferase, 24 h; % of positive control, neutral wells = 0 | 300,000 compounds, 0.75% hits;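 active = mean activation of at least 80% with every replicate also reaching 80%; inconclusive = mean reaches 80% but some replicate falls short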;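 note: 0% = neutral control wells and 100% = parthenolide positive control wells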
Wnt act = Wnt/beta-catenin pathway activators, primary screen, cell-based, plate reader, single point; AID 743398, 2014; activation, % at 9.35 µM; Wnt/beta-catenin reporter cell assay, activator; 300,000 compounds, 1.2% hits; in the data active = activation above about 30%, passing the limit was not always enough; inconclusive = no clear call, values can overlap the other calls;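 note: 0% = neutral control wells and 100% = positive control wells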
GAA30 FXN cntr = GAA30 FXN promoter activators, confirmation, counter-screen for GAA850 frataxin promoter activator project, cell-based, luminescence, HEK293, lucGAA30, triplicate; shares compounds with GAA850 FXN act; HEK293 lucGAA30 FXN promoter luciferase, 24 h; DMSO = 0%, 5 µM ipriflavone = 100%; activation, % at 6 µM; 1,900 compounds, 66% hits;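 active = mean activation above the mean of solvent-only control wells plus 3 SD, cut at about 22% in these data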;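 note: counterscreen of GAA850 promoter hits where activity marks nonselective or luminescence artifacts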
FXN GAA850 conf = FXN GAA850 promoter activators in reporter cells, confirmation, cell-based, luminescence, HEK293 lucGAA850, triplicate | shares compounds with GAA850 FXN act | HEK293 lucGAA850 FXN promoter luciferase reporter, 24 h; 100% = activation by SAHA | activation, % at 6 µM | 1,900 compounds, 86% hits | AID 588351, 2011;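 active = mean activation above a set limit taken from the primary screen, cut at about 8% in these data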;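 note: 0% = DMSO wells and 100% = 10 µM SAHA wells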
An asterisk follows results filed as active. Shown are actives, neighbours in structure and some others; about 2.8% of the full set was active somewhere.

Screening CN1C(=O)c2cc(NC(=O)C3CCCCC3)ccc2OC[C@@H]2O[C@H](CC(=O)NC3CCCC3)CC[C@@H]21 returned esBAF inh 10.
CC(C)NC(=O)N1[C@H](CO)[C@@H]2c3ccccc3NC[C@@H]21 was read as esBAF inh -9.
Oc1ccc(Cl)cc1C=Nc1ccc(Br)cc1 was read as GAA850 FXN act 0, MITF act -7 and Wnt act -2.
`CCOC(=O)c1[nH]c2ccc(OC)cc2c1NC(=O)c1cccc(OC)c1` gave GAA850 FXN act 1 and MITF act -2.
`COc1cccc(-c2cnc3c(NC=O)cc(-c4ccccc4)cn23)c1` gave GAA850 FXN act -2, esBAF inh 1 and Wnt act -1.
`O=C(NC1CCCC1)[C@H]1[C@H](CO)[C@H]2Cn3c(ccc(-c4ccncc4)c3=O)[C@H]2N1CC1CC1` gave esBAF inh 1.
For C=CCn1c2ccccc2c(=O)c2cc(C#CC[C@@H](C)O)ccc21 the results were GAA850 FXN act 11*, esBAF inh 52*, MITF act 94*, Wnt act 36*, GAA30 FXN cntr 127* and FXN GAA850 conf 44*.
For O=C(NCCN1CCOCC1)NC1(C(F)(F)F)Oc2ccc(Cl)cc2O1 (configuration not stated) the results were GAA850 FXN act 15*, MITF act -4, Wnt act 1, GAA30 FXN cntr 36* and FXN GAA850 conf 20*.
C[C@@H]1CN([C@@H](C)CO)C(=O)c2cc(NS(=O)(=O)c3ccc(Cl)cc3)ccc2O[C@@H](C)CCCCO[C@H]1CN(C)C(=O)Cc1ccccc1 was read as esBAF inh 4.
For CCc1ccc(C(=O)Cn2ncc(Cl)c(Cl)c2=O)cc1 the results were GAA850 FXN act 8.5*, esBAF inh 13, MITF act -57, GAA30 FXN cntr 15 and FXN GAA850 conf 15*.
`CC(C)(C)C(=O)Nc1ccc(N=Nc2ccccc2)cc1` gave GAA850 FXN act -11, esBAF inh -61, MITF act -19 and Wnt act -8.
For C/C(=N\Nc1nc2ccccc2[nH]1)c1ccc(C)o1 the results were GAA850 FXN act 8.4*, MITF act 5, GAA30 FXN cntr 121* and FXN GAA850 conf 36*.
Screening CC[C@]1(C(=O)OC)[C@H]2C(=O)N(Cc3ccccc3)C(=O)[C@H]2[C@H]2CN=C(SCc3ccc(C)cc3)N21 returned GAA850 FXN act 13*, esBAF inh -5, MITF act 4, Wnt act -1, GAA30 FXN cntr 34* and FXN GAA850 conf 14*.
Screening CCOC(=O)CNc1c(-c2ccc(OC)cc2)nc2ccc(Cl)cn12 returned GAA850 FXN act 8.0*, esBAF inh inconclusive, MITF act 23, GAA30 FXN cntr 92* and FXN GAA850 conf 25*.
For CCOC(=O)Cc1csc(NC(=O)NC2(C(F)(F)F)Oc3ccc(Cl)cc3O2)n1 (configuration not stated) the results were GAA850 FXN act 8.5*, MITF act 3, GAA30 FXN cntr 44* and FXN GAA850 conf 17*.
For NC(Cc1ccc(C(F)(F)F)cc1)c1csc(NC(=O)Nc2ccccc2Oc2ccccc2)n1 (configuration not stated) the results were GAA850 FXN act 12*, esBAF inh -88, Wnt act -3, GAA30 FXN cntr -20 and FXN GAA850 conf 8.2*.
`O=C(C[C@H]1C[C@H]2c3cc(NS(=O)(=O)c4ccccc4)ccc3O[C@H]2[C@@H](CO)O1)NCC1CC1` gave esBAF inh 5.
`COc1ccc(-c2cc(-c3ccccc3O)[nH]n2)cc1` gave GAA850 FXN act 5 and MITF act 38.
For N=c1c(S(=O)(=O)c2ccccc2)cc2c(=O)n3ccccc3nc2n1Cc1ccco1 the results were GAA850 FXN act 2 and MITF act 1.
For C[C@@H]1CCCCO[C@H](CN(C)S(=O)(=O)c2cn(C)cn2)[C@H](C)CN([C@@H](C)CO)C(=O)c2cc(NC(=O)NC3CCCCC3)ccc2O1 the results were esBAF inh -7.
Screening O=C(Nc1ccon1)c1cc2c(s1)CCCCCC2 returned GAA850 FXN act 8.8*, MITF act 66, GAA30 FXN cntr 113* and FXN GAA850 conf 36*.
COc1cccc(-c2cnc3c(NC=O)cc(-c4ccc(N5CCN(C)CC5)cc4)cn23)c1 was read as GAA850 FXN act 8.8*, esBAF inh 24, Wnt act 5, GAA30 FXN cntr 83* and FXN GAA850 conf 40*.
Screening COC(=O)c1ccc(NC(=O)COC(=O)C2CCC2)cc1 returned GAA850 FXN act 1, esBAF inh 1, MITF act 7 and Wnt act 0.
COc1ccc(CNC(=O)C[C@@H]2CC[C@@H](NC(=O)c3ccc4c(c3)OCO4)[C@H](CO)O2)cc1 was read as esBAF inh 2.
Screening COCC(C)NC(=O)NC1(C(F)(F)F)Oc2ccc(Cl)cc2O1 (configuration not stated) returned GAA850 FXN act 10*, esBAF inh -8, GAA30 FXN cntr 20 and FXN GAA850 conf 18*.
`CC1CCN(CC(CS(=O)(=O)c2ccc([N+](=O)[O-])cc2)N2CCC(C)CC2)CC1` (configuration not stated) gave GAA850 FXN act 9.7*, esBAF inh -3, MITF act -84, Wnt act 5, GAA30 FXN cntr 61* and FXN GAA850 conf 16*.
`CC(=O)N1CCN(c2ccc(NC(=O)c3ccc([N+](=O)[O-])o3)cc2Cl)CC1` gave GAA850 FXN act 7.7*, esBAF inh -7, Wnt act -6, GAA30 FXN cntr 41* and FXN GAA850 conf 28*.
Screening CN1CCN(C(=O)C[C@H]2C=C[C@H](NC(=O)Cc3ccccn3)[C@@H](CO)O2)CC1 returned esBAF inh -4.
`O=C(NCC[C@@H]1CC[C@@H](NC(=O)c2cccnc2)[C@@H](CO)O1)Nc1ccc(Cl)cc1` gave esBAF inh 4.
`C[C@@H]1CN([C@H](C)CO)C(=O)CCCn2cc(nn2)CO[C@H]1CN(C)Cc1cccc(C(F)(F)F)c1` gave esBAF inh 2.
